# According to ChEMBL document CHEMBL3988442, “University of Dundee, Small-Polar-MMV Screening Library” (2021):
# About 1,000 (1.4%) of roughly 69,000 compounds showed an effect of 50% or more. Many of the other results were omitted from the sample, so strong results are more common in it than they were.
# Tested on: Leishmania donovani
# Test: Leishmania intramacrophage assay
# Type: functional, organism-based
# Set-up: scale not given: in the data most compounds retested in dose-response had high values
compound,measurement,setting,value
CC(NC(=O)CCc1nc(C(C)(C)C)no1)c1nnc2n1CCC2 (stereo not drawn),Percent Effect,"30.3 µM, […]",10.79%
CNC(=O)CCS(=O)(=O)Cc1cc(Cl)c2c(c1)OCCO2,Percent Effect,30 µM,6.265%
O=C(CN1CCC(C(=O)c2cc(F)ccc2F)CC1)NC1CC1,Percent Effect,"30.3 µM, […]",20.49%
CNC(=O)C(NC(=O)CCc1cccc(OC2CCCC2)c1)C(C)C (stereo not drawn),Percent Effect,"30.3 µM, […]",1.65%
Cc1nsc(C(=O)NCCCc2ccccc2)n1,Percent Effect,"30.3 µM, […]",7.564%
Cc1nc(C2CCCN2C(=O)Cn2cncn2)no1 (stereo not drawn),Percent Effect,30 µM,21.12%
CCOC(=O)c1sc2ccsc2c1CNC(=O)COC,Percent Effect,30 µM,13.66%
O=C(NCC(O)c1ccoc1)Nc1cccs1 (stereo not drawn),Percent Effect,"30.3 µM, […]",10.34%
CCC(CC)(CCO)CNC(=O)c1ccon1,Percent Effect,"30.3 µM, […]",7.917%
CC(C)c1nn(C)c(N(C)C)c1CNCc1ccccc1CO.Cl,Percent Effect,30 µM,5.046%
CC(C)c1nn(C)c(N(C)C)c1CNCc1ccccc1CN(C)C,Percent Effect,"30 µM, 30.03 µM",50.34%
COCc1ccccc1CNCc1c(C(C)C)nn(C)c1N(C)C,Percent Effect,30 µM,21.29%
O=C1N(C2CCCCC2)CCCC12CCN(S(=O)(=O)c1cccnc1)C2 (stereo not drawn),Percent Effect,"30.3 µM, […]",18%
O=C(NCC1CC1)[C@H]1C[C@@H]2CCN(CCc3ccccc3)C[C@H]2O1.O=C(O)C(F)(F)F,Percent Effect,"30.3 µM, […]",-22.31%
O=C(NC1CC1)[C@H]1C[C@@H]2CCN(CCc3ccccc3)C[C@H]2O1.O=C(O)C(F)(F)F,Percent Effect,"30 µM, 30.03 µM",7.043%
COCCNC(=O)[C@H]1C[C@@H]2CCN(CCc3ccccc3)C[C@H]2O1.O=C(O)C(F)(F)F,Percent Effect,"30.3 µM, […]",57.9%
COCCNC(=O)[C@H]1C[C@@H]2CCN(CCc3ccccc3)C[C@@H]2O1.O=C(O)C(F)(F)F,Percent Effect,"30.3 µM, […]",34.91%
CC(C)NC(=O)[C@@H]1C[C@@H]2CCN(Cc3ccoc3)C[C@H]2O1.O=C(O)C(F)(F)F,Percent Effect,"30.3 µM, […]",11.62%
O=C(NC1CCCC1)[C@@H]1C[C@@H]2CCN(Cc3ccoc3)C[C@H]2O1.O=C(O)C(F)(F)F,Percent Effect,"30.3 µM, […]",62.18%
CNC(=O)[C@H]1C[C@@H]2CN(Cc3ccccc3)C[C@H]1O2.O=C(O)C(F)(F)F,Percent Effect,"30.3 µM, […]",55.32%
CNC(=O)[C@H]1C[C@@H]2CCN(CCc3ccccc3)C[C@@H]2O1.O=C(O)C(F)(F)F,Percent Effect,"30.3 µM, […]",53.78%
O=C(NC1CC1)[C@@H]1C[C@@H]2CCN(Cc3ccoc3)C[C@@H]2O1.O=C(O)C(F)(F)F,Percent Effect,"30.3 µM, […]",29.69%
O=C(NC1CCC1)[C@@H]1C[C@@H]2CCN(CCc3ccccc3)C[C@H]2O1.O=C(O)C(F)(F)F,Percent Effect,"30.3 µM, […]",-19.62%
CNC(=O)[C@H]1C[C@@H]2CN(Cc3ccc(C)cc3)C[C@H]1O2.O=C(O)C(F)(F)F,Percent Effect,"30.3 µM, […]",47.12%
CNC(=O)[C@H]1C[C@@H]2CN(Cc3cccc(C)c3)C[C@H]1O2.O=C(O)C(F)(F)F,Percent Effect,"30.3 µM, […]",36.09%
CC(C)NC(=O)[C@@H]1C[C@@H](N)CN1C(=O)CCSCc1ccccc1,Percent Effect,"30.3 µM, […]",17.42%
CCC[C@H]1CN(CCS(C)(=O)=O)C[C@@H]1NC(=O)c1cc(CC)on1,Percent Effect,"30.3 µM, […]",-7.054%
CCS(=O)(=O)NCC1OCCc2cn(CCOC)nc21 (stereo not drawn),Percent Effect,"30.3 µM, […]",22.39%
CNc1nc(CNC(=O)Nc2cccc(COCCOC(C)C)c2)cs1,Percent Effect,"30.3 µM, […]",10.56%
Cc1cc(O)n2nc(C3CCN(C(=O)c4ccccn4)CC3)cc2n1,Percent Effect,"30.3 µM, […]",-30.04%
O=C(NCCCn1cncn1)N1CCCCCC1,Percent Effect,30 µM,20.62%
CCS(=O)(=O)NCCNC(=O)c1cc(Cl)c2c(c1)OCCCO2,Percent Effect,"30 µM, 30.03 µM",35.29%
COc1cccc2c1OCCCN(Cc1ncccc1C(=O)O)C2,Percent Effect,"30.3 µM, […]",-9.577%
CN(CCCOc1ccccc1)C(=O)CN1CCc2cncnc2C1,Percent Effect,"30 µM, 30.03 µM",6.848%
N[C@@H]1CC[C@@H](NC(=O)c2ccccc2OC(F)(F)C(F)F)C1,Percent Effect,"30.3 µM, […]",-30%
Cc1noc([C@]23COC[C@H]2CN(C(=O)Cc2ccsc2)C3)n1,Percent Effect,"30.3 µM, […]",57.44%
CCOCC(=O)N1C[C@@H]2COC[C@]2(c2nc(C)no2)C1,Percent Effect,"30.3 µM, […]",46.85%
Cc1noc([C@]23COC[C@H]2CN(C(=O)COC2CCCC2)C3)n1,Percent Effect,"30.3 µM, […]",14.27%
O=C(O)C(F)(F)F.c1cc(CN2CCC3(CCOCC3COCC3CC3)CC2)co1 (stereo not drawn),Percent Effect,"30.3 µM, […]",12%
Fc1cccc(N2CCCC3(C2)CN(c2ncccn2)CCO3)c1.O=C(O)C(F)(F)F.O=C(O)C(F)(F)F (stereo not drawn),Percent Effect,"30 µM, 30.03 µM",0.139%
Fc1cccc(N2CCCC3(CN(Cc4nccs4)CCO3)C2)c1.O=C(O)C(F)(F)F.O=C(O)C(F)(F)F (stereo not drawn),Percent Effect,"30.3 µM, […]",41.24%
c1cncc(C2=NOC3(CCN(Cc4c[nH]c5ccccc45)CC3)C2)c1,Percent Effect,"30.3 µM, […]",11.25%
c1ccc(C2=NOC3(CCN(Cc4c[nH]c5ccccc45)CC3)C2)cc1,Percent Effect,"30.3 µM, […]",96.36%
CC(C)C1=NOC2(CCN(Cc3c[nH]c4ccccc34)CC2)C1,Percent Effect,"30.3 µM, […]",1.888%
CN(C(=O)c1ccc(S(=O)(=O)NC(C)(C)C)cc1)C1(C#N)CCC1,Percent Effect,"30.3 µM, […]",6.383%
CN1CCN(Cc2nnc(C3CCN(CC4CC4)CC3)n2C)CC1,Percent Effect,"30 µM, 30.03 µM",36.3%
CN1CCC(c2nnc(CN3CCC(O)CC3)n2C)CC1,Percent Effect,"30 µM, 30.03 µM",13.07%
CC(C)=CCN1CCC(c2nnc(CN3CCN(C)CC3)n2C)CC1,Percent Effect,"30.3 µM, […]",50.84%
CCc1sc(-c2nnc(CNC(C)Cn3cccn3)o2)cc1C (stereo not drawn),Percent Effect,"30.3 µM, […]",-1.714%
O=C(c1cnc(Nc2ccccc2)nc1)N1CCC(O)(CO)CC1,Percent Effect,"30.3 µM, […]",-16.52%
c1cnn(CCNCc2cnc(N3CCCC3)nc2)c1,Percent Effect,"30.3 µM, […]",36.96%
CC(Cn1cccn1)NCc1cnc(N2CCCC2)nc1 (stereo not drawn),Percent Effect,"30.3 µM, […]",6.002%
c1ccc(Cn2cccn2)c(CNCc2cnc(N3CCCC3)nc2)c1,Percent Effect,"30.3 µM, […]",54.07%
O=C(O)C(F)(F)F.O=C(O)C(F)(F)F.c1coc(CN2CCCn3c(CN4CCOCC4)nnc3C2)c1,Percent Effect,"30.3 µM, […]",2.025%
O=c1ccc(-c2cccs2)nn1CN1CCN(c2ccccn2)CC1,Percent Effect,"30.3 µM, […]",5.805%
CSCc1cccc(S(=O)(=O)NCCO)c1,Percent Effect,"30.3 µM, […]",7.47%
CCN(CC)CCNS(=O)(=O)c1cccc(CSC)c1,Percent Effect,"30.3 µM, […]",-28.14%
CCNS(=O)(=O)c1cccc(CSC)c1,Percent Effect,"30.3 µM, […]",64.35%
